These entries were drawn from the full list.
aSyn 5UTR act = Activators working through SNCA 5'UTR binding (MLPCN); actives 7.1% (n = 300,000); activity score, % (tested at 7.5 µM), hits read low; alpha-synuclein 5'UTR reporter, activators screen; in the data active = activity score below about -60%
* marks the source's active call; other numbers are inactive results.

SMILES	aSyn 5UTR act
COc1ccccc1N1CCN(c2nc(C)nc3c2oc2ccccc23)CC1	90
Cc1cc(NC(=O)CSc2nc3c(cc2C#N)CCCC3)no1	-74*
COc1ccc(-c2cn(Cc3ccc(C(=O)c4ccccc4)cc3)nn2)cc1	-161*
O=C(c1ccco1)N1CCCC(Nc2ccc3c(c2)OCCO3)C1 (stereo not drawn)	-79*
Cc1cc(C(=O)Nc2ccccc2)oc1C	-112*
COc1ccc(-n2nc3cc(C)c(NC(=S)NC(=O)c4ccccc4C)cc3n2)cc1	-173*
COc1cccc(N(C(=O)c2nc3nccc(C)n3n2)c2nc3ccccc3s2)c1	-185*
CCCCCn1cnc2c(sc3nc4c(cc32)CSC(C)(C)C4)c1=O	-130*
Cc1cc(C(=O)COC(=O)c2cc(Cl)ccc2N)c(C)n1Cc1ccco1	-157*
O=c1oc2ccccc2cc1-c1ccccc1	-118*
O=C(Nc1cccnc1)c1ccc([N+](=O)[O-])o1	-202*
O=[N+]([O-])c1ccccc1OCc1nc(-c2cccs2)no1	-114*
COc1cccc(-c2nc3n(n2)C(c2ccc4c(c2)OCO4)C(C(N)=O)=C(C)N3)c1 (stereo not drawn)	-111*
CN(CCc1cnn(C)c1)Cc1cn[nH]c1-c1ccc(-c2ccccc2)cc1	-84*
COCCNC(=O)COc1ccc(Br)cc1Cl	-68*
Cc1ccc(Cn2c(O)c(N=NC(=S)Nc3ccccc3F)c3cc(S(=O)(=O)N4CCOCC4)ccc32)cc1	66
CCSc1nnc(NC(=O)Nc2cccc(C)c2)s1	-143*
CCc1nnc(NC(=O)c2cccc(C(=O)Nc3nnc(CC)s3)n2)s1	66
O=C(Nc1ccccc1)N1CCc2ccccc21	-117*
Cc1ccc(-c2nnc(-c3cccs3)o2)cc1	-93*
Cc1ccc(C)c(NC(=O)c2cnn(-c3ccccc3)c2C)c1	-81*
COc1ccc(/C(N)=N/OC(=O)CCC2CCCC2)cc1	-71*
CCC(C)(C)c1nnc(NC(=O)c2cccc([N+](=O)[O-])c2)s1	-147*
CC1CCCCN1C(=S)NCCc1ccccc1 (stereo not drawn)	-93*
Cc1ccc2c(CC(=O)NCc3ccco3)coc2c1C	-95*
SMILES	aSyn 5UTR act
CC1CC(C)CN(CCCNC(=O)c2ccc3nc(N4CCOCC4)sc3c2)C1 (stereo not drawn)	-113*
CCOC(=O)c1sc(NC(=O)c2ccc(Cl)s2)cc1C	-196*
CCOc1ccc(N/C=C/C(=O)c2ccc(OC)c(OC)c2)cc1	-175*
COc1ccc(C(=O)Nn2cnc3ccccc3c2=O)c(OC)c1	-88*
CN(c1ccc(O)cc1)c1nc(O)c(C2=c3ccccc3=NC2=O)s1	-155*
CCOc1ccc(NC(=O)c2ccc3nccnc3c2)cc1	-113*
N/C(=N\OC(=O)c1cccc(Br)c1)c1ccccn1	72
C/C(=N\Nc1cc(N2CCOCC2)ncn1)c1ccccc1	-79*
COc1ccc(C(=O)Cn2c(=N)n(C)c3ccccc32)cc1	-62*
Nc1nc2ccc(NC(=O)c3ccco3)cc2s1	-116*
CN(C)CCn1c(NC(=O)c2ccc(Cl)cc2)nc2ccccc21	-239*
O=C(COC(=O)CCN1C(=O)/C(=C\C=C\c2ccccc2)SC1=S)Nc1ccc(Br)cc1	65
CSc1nc(O)c(/C=C2\C=Nc3ccccc32)[nH]1	-221*
CSc1ccc(CNc2ccccn2)cc1	-100*
CCCCOc1ccc(-c2cn3ccccc3n2)cc1[N+](=O)[O-]	-129*
O=C(Nc1cccc2ccccc12)N1N=CCC1c1ccccc1 (stereo not drawn)	-89*
O=C(Nc1ccccc1)N(C1=NCCCCS1)c1cccc2ccccc12	-85*
c1ccc(N=Nc2ccc3cccccc2-3)cc1	-259*
O=C(Nn1c(SCc2cccc([N+](=O)[O-])c2)nc2ccccc2c1=O)c1ccccc1	-145*
Cc1cc(NC(=O)CSc2ccc(-c3ccc(Br)cc3)nn2)no1	-67*
CC1(c2ccc(NC(=O)c3ccccc3F)cc2)CC1(Cl)Cl (stereo not drawn)	-195*
O=C(NCc1ccccn1)c1cc(-c2ccccc2)on1	-79*
CC1CCCCN1S(=O)(=O)c1ccc(C(=O)N(CCCN(C)C)c2nc3ccc(Br)cc3s2)cc1 (stereo not drawn)	67
O=C(Nc1ccc2c(c1)OCO2)c1ccc(Br)s1	-240*
CN(C)c1ccc(C2=NOC(CN3C(=O)c4ccccc4S3(=O)=O)C2)cc1 (stereo not drawn)	-134*
SMILES	aSyn 5UTR act
O=C(c1cc2ccccc2oc1=O)N(Cc1ccco1)C1CCS(=O)(=O)C1 (stereo not drawn)	-97*
c1ccc(COc2ccc(OCCOCCn3cncn3)cc2)cc1	-117*
Cn1cccc1C(=O)C(=O)Nc1ccccc1C(F)(F)F	-130*
COc1ccc(OC)c(C=Nc2ccccc2-c2nc3ccccc3[nH]2)c1	-212*
Cc1nc(SCc2cccc(C(=O)O)c2)nc2c1CCCC2	59
Cc1ccc(O)c(NC(=O)c2noc(C(C)C)c2[N+](=O)[O-])c1	-86*
Cc1ccc(-c2nn(CC(=O)NCc3cc(-c4nn(C)c(=O)c5ccccc45)ccc3C)c(=O)c3ccccc23)cc1	114
COc1cccc(-c2cc(C(=O)NCc3cccs3)no2)c1	-156*
Cc1ccc(-c2cc(C(=O)NCc3cccnc3)no2)cc1	-90*
Cc1noc(/C=C/c2ccccn2)c1[N+](=O)[O-]	-211*
CCc1ccc(-c2ccc(C(=O)C(F)(F)F)[nH]2)cc1	-80*
COc1ccc(CNC(=O)c2ccc(C(C)C)cc2)cc1	-181*
COc1ccccc1NC(=O)Cn1c(CN2CCCCC2)nc2ccccc2c1=O	-63*
Cc1ccc(NC(=O)CN(C)S(=O)(=O)c2cccs2)cc1F	-64*
Nc1ncccc1OCc1ccc(Br)cc1	-159*
Cc1ccc(N(CC(=O)NCCSc2ccccn2)S(C)(=O)=O)cc1	-98*
Cc1ccc(NC(=O)c2ccccc2Cl)c(Cl)c1	-83*
COC(=O)c1c(C)oc2ccc(N(C(=O)c3ccncc3)S(=O)(=O)c3ccc(C)cc3)cc12	110
CS/C(N)=N/N=C/c1ccc([N+](=O)[O-])cc1	-133*
Cc1cccc(NC(=S)NNC(=O)c2csc3c2CCC(C)C3)c1 (stereo not drawn)	-77*
Cc1cc(Cl)c2oc(C(=O)N(C)Cc3ccon3)c(C)c2c1	-104*
COc1cc(/C=C/C(=O)c2cccc([N+](=O)[O-])c2)cc(OC)c1OC	-62*
CCOc1ccc(-c2nnc(-c3ccncc3)o2)cc1	-63*
COc1ccc(N2C(=S)NC3N2C(=S)NC3(C)c2ccccc2)cc1 (stereo not drawn)	-93*
CC(=O)c1cccc(OCc2cc(C(=O)N(C)Cc3ccc(C)o3)no2)c1	-68*
O=C(CN1CCCCC1)Nc1nnc(-c2ccccc2)s1	-77*
CN1/C(=C\C(=O)c2cccnc2)Sc2ccccc21	-94*
CC(=O)Nc1ccc2nc(NC(=O)c3ccc([N+](=O)[O-])o3)sc2c1	-100*
CNC(=S)N/N=C/c1ccc(N(C)C)cc1	-89*

Screens deposited in PubChem BioAssay by Broad Institute.
